# In the supplement of paper PMC4466140:
# How the values were obtained:
# Assay in all cases: SPOT peptide array binding signal intensity (averaged, normalized) (arbitrary units (background-subtracted, floor 0; scale differs between SH3 domains)); higher = stronger binding of the SH3 domain to the peptide
# AgAbp1 = target: AgAbp1
# In short: (§1)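 Detection of bound protein relied on anti-GST antibody, an HRP anti-mouse secondary and luminol, with imaging and quantification in Genespotter. The bound protein was GST-fused SH3 domains from four yeast species, incubated at 10 μg/ml overnight at 4°C in TBS-based blocking buffer on cellulose membranes carrying synthetic 15-mer peptides with cysteines replaced by serines. Binding signal is normalized, background-subtracted spot intensity averaged over replicates, in arbitrary units that differ between domains.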
# AgBbc1 = target: AgBbc1
# In short: as §1
# AgBem1-D1 = target: AgBem1-D1
# In short: as §1
# AgBzz1-D1 = target: AgBzz1-D1
# In short: as §1
# AgBzz1-D2 = target: AgBzz1-D2
# In short: as §1
# AgCyk3 = target: AgCyk3
# In short: as §1
# AgFus1 = target: AgFus1
# In short: as §1
# AgHof1 = target: AgHof1
# In short: as §1
# AgHse1 = target: AgHse1
# In short: as §1
# AgLsb1 = target: AgLsb1
# In short: as §1
# AgLsb4 = target: AgLsb4
# In short: as §1
# AgMyo5 = target: AgMyo5
# In short: as §1
# AgNbp2 = target: AgNbp2
# In short: as §1
# AgRvs167 = target: AgRvs167
# In short: as §1
# AgSho1 = target: AgSho1
# In short: as §1
# AgSla1-D1-D2 = target: AgSla1-D1-D2
# In short: as §1
# AgSla1-D3 = target: AgSla1-D3
# In short: as §1
# CaAbp1-D1 = target: CaAbp1-D1
# In short: as §1
# CaAbp1-D2 = target: CaAbp1-D2
# In short: as §1
# CaBbc1 = target: CaBbc1
# In short: as §1
# CaBem1-D1 = target: CaBem1-D1
# In short: as §1
# CaBzz1-D1 = target: CaBzz1-D1
# In short: as §1
# CaBzz1-D2 = target: CaBzz1-D2
# In short: as §1
# CaCyk3 = target: CaCyk3
# In short: as §1
# CaFus1 = target: CaFus1
# In short: as §1
# CaHof1 = target: CaHof1
# In short: as §1
# CaHse1 = target: CaHse1
# In short: as §1
# CaLsb1 = target: CaLsb1
# In short: as §1
# CaLsb4 = target: CaLsb4
# In short: as §1
# CaMyo5 = target: CaMyo5
# In short: as §1
# CaNbp2 = target: CaNbp2
# In short: as §1
# CaRvs167 = target: CaRvs167
# In short: as §1
# CaRvs167-3 = target: CaRvs167-3
# In short: as §1
# CaSho1 = target: CaSho1
# In short: as §1
# CaSla1-D1-D2 = target: CaSla1-D1-D2
# In short: as §1
# CaSla1-D3 = target: CaSla1-D3
# In short: as §1
# ScAbp1 = target: ScAbp1
# In short: as §1
# ScBbc1 = target: ScBbc1
# In short: as §1
# ScBem1-D1 = target: ScBem1-D1
# In short: as §1
# ScBzz1-D1 = target: ScBzz1-D1
# In short: as §1
# ScBzz1-D2 = target: ScBzz1-D2
# In short: as §1
# ScCyk3 = target: ScCyk3
# In short: as §1
# ScFus1 = target: ScFus1
# In short: as §1
# ScHof1 = target: ScHof1
# In short: as §1
# ScHse1 = target: ScHse1
# In short: as §1
# ScLsb1 = target: ScLsb1
# In short: as §1
# ScLsb2 = target: ScLsb2
# In short: as §1
# ScLsb3 = target: ScLsb3
# In short: as §1
# ScLsb4 = target: ScLsb4
# In short: as §1
# ScMyo3 = target: ScMyo3
# In short: as §1
# ScMyo5 = target: ScMyo5
# In short: as §1
# ScNbp2 = target: ScNbp2
# In short: as §1
# ScPex13 = target: ScPex13
# In short: as §1
# ScRvs167 = target: ScRvs167
# In short: as §1
# ScSho1 = target: ScSho1
# In short: as §1
# ScSla1-D1-D2 = target: ScSla1-D1-D2
# In short: as §1
# ScSla1-D3 = target: ScSla1-D3
# In short: as §1
# SpAbp1-D1 = target: SpAbp1-D1
# In short: as §1
# SpBbc1 = target: SpBbc1
# In short: as §1
# SpBzz1-D1 = target: SpBzz1-D1
# In short: as §1
# SpBzz1-D2 = target: SpBzz1-D2
# In short: as §1
# SpCyk3 = target: SpCyk3
# In short: as §1
# SpHof1 = target: SpHof1
# In short: as §1
# SpHof1-2 = target: SpHof1-2
# In short: as §1
# SpHof1-3 = target: SpHof1-3
# In short: as §1
# SpHse1 = target: SpHse1
# In short: as §1
# SpLsb1 = target: SpLsb1
# In short: as §1
# SpLsb4 = target: SpLsb4
# In short: as §1
# SpMyo1 = target: SpMyo1
# In short: as §1
# SpNbp2 = target: SpNbp2
# In short: as §1
# SpPex13 = target: SpPex13
# In short: as §1
# SpRvs167 = target: SpRvs167
# In short: as §1
# SpSla1-D1-D2 = target: SpSla1-D1-D2
# In short: as §1
# SpSla1-D3 = target: SpSla1-D3
# In short: as §1
binder,measurement,setting,value
KKAPPPVVKPKPRNF,SPOT peptide array binding signal intensity,AgAbp1,4680
same,SPOT peptide array binding signal intensity,AgBbc1,58
same,SPOT peptide array binding signal intensity,AgBem1-D1,44.5
same,SPOT peptide array binding signal intensity,AgBzz1-D1,316
same,SPOT peptide array binding signal intensity,AgBzz1-D2,101
same,SPOT peptide array binding signal intensity,AgCyk3,≤ 0
same,SPOT peptide array binding signal intensity,AgFus1,31
same,SPOT peptide array binding signal intensity,AgHof1,63.5
same,SPOT peptide array binding signal intensity,AgHse1,39
same,SPOT peptide array binding signal intensity,AgLsb1,1.75
same,SPOT peptide array binding signal intensity,AgLsb4,12.5
same,SPOT peptide array binding signal intensity,AgMyo5,≤ 0
same,SPOT peptide array binding signal intensity,AgNbp2,45
same,SPOT peptide array binding signal intensity,AgRvs167,6
same,SPOT peptide array binding signal intensity,AgSho1,15
same,SPOT peptide array binding signal intensity,AgSla1-D1-D2,8
same,SPOT peptide array binding signal intensity,AgSla1-D3,32.5
same,SPOT peptide array binding signal intensity,CaAbp1-D1,3270
same,SPOT peptide array binding signal intensity,CaAbp1-D2,6180
same,SPOT peptide array binding signal intensity,CaBbc1,154
same,SPOT peptide array binding signal intensity,CaBem1-D1,15.5
same,SPOT peptide array binding signal intensity,CaBzz1-D1,1220
same,SPOT peptide array binding signal intensity,CaBzz1-D2,2260
same,SPOT peptide array binding signal intensity,CaCyk3,5
same,SPOT peptide array binding signal intensity,CaFus1,45.5
same,SPOT peptide array binding signal intensity,CaHof1,1
same,SPOT peptide array binding signal intensity,CaHse1,1.25
same,SPOT peptide array binding signal intensity,CaLsb1,2.5
same,SPOT peptide array binding signal intensity,CaLsb4,15.5
same,SPOT peptide array binding signal intensity,CaMyo5,1.5
same,SPOT peptide array binding signal intensity,CaNbp2,36.5
same,SPOT peptide array binding signal intensity,CaRvs167,11
same,SPOT peptide array binding signal intensity,CaRvs167-3,8
same,SPOT peptide array binding signal intensity,CaSho1,23
same,SPOT peptide array binding signal intensity,CaSla1-D1-D2,3160
same,SPOT peptide array binding signal intensity,CaSla1-D3,4.75
same,SPOT peptide array binding signal intensity,ScAbp1,7880
same,SPOT peptide array binding signal intensity,ScBbc1,3
same,SPOT peptide array binding signal intensity,ScBem1-D1,6
same,SPOT peptide array binding signal intensity,ScBzz1-D1,178
same,SPOT peptide array binding signal intensity,ScBzz1-D2,60
same,SPOT peptide array binding signal intensity,ScCyk3,7
same,SPOT peptide array binding signal intensity,ScFus1,15
same,SPOT peptide array binding signal intensity,ScHof1,3.5
same,SPOT peptide array binding signal intensity,ScHse1,61
same,SPOT peptide array binding signal intensity,ScLsb1,20.5
same,SPOT peptide array binding signal intensity,ScLsb2,2
same,SPOT peptide array binding signal intensity,ScLsb3,≤ 0
same,SPOT peptide array binding signal intensity,ScLsb4,3.5
same,SPOT peptide array binding signal intensity,ScMyo3,≤ 0
same,SPOT peptide array binding signal intensity,ScMyo5,≤ 0
same,SPOT peptide array binding signal intensity,ScNbp2,32
same,SPOT peptide array binding signal intensity,ScPex13,0.5
same,SPOT peptide array binding signal intensity,ScRvs167,5.17
same,SPOT peptide array binding signal intensity,ScSho1,37.5
same,SPOT peptide array binding signal intensity,ScSla1-D1-D2,3640
same,SPOT peptide array binding signal intensity,ScSla1-D3,17
same,SPOT peptide array binding signal intensity,SpAbp1-D1,2160
same,SPOT peptide array binding signal intensity,SpBbc1,0.75
same,SPOT peptide array binding signal intensity,SpBzz1-D1,318
same,SPOT peptide array binding signal intensity,SpBzz1-D2,0.5
same,SPOT peptide array binding signal intensity,SpCyk3,1
same,SPOT peptide array binding signal intensity,SpHof1,12
same,SPOT peptide array binding signal intensity,SpHof1-2,13.2
same,SPOT peptide array binding signal intensity,SpHof1-3,31
same,SPOT peptide array binding signal intensity,SpHse1,117
same,SPOT peptide array binding signal intensity,SpLsb1,1140
same,SPOT peptide array binding signal intensity,SpLsb4,27
same,SPOT peptide array binding signal intensity,SpMyo1,7
same,SPOT peptide array binding signal intensity,SpNbp2,43
same,SPOT peptide array binding signal intensity,SpPex13,3.5
same,SPOT peptide array binding signal intensity,SpRvs167,≤ 0
same,SPOT peptide array binding signal intensity,SpSla1-D1-D2,5.5
same,SPOT peptide array binding signal intensity,SpSla1-D3,10.5
